A selection: hits, their analogues and other compounds. The true share with any hit is near 0.52%.
Tb PFK inh – blocks T. brucei phosphofructokinase. O15648. T. brucei PFK, ADP-Glo luminescence. Potency, µM (top dose mostly 57.5 µM), inactives show at the top dose activity, negative = inhibition, usual class: inhibitors. 0.17% of 330,000 active;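 also: 0% = uninhibited 1x PFK enzyme wells and -100% = no-enzyme wells; nearly all actives have a fitted effect of over 60% in size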
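Compounds were pin-transferred as a titration series up to 57 uM into substrate buffer (0.5 mM F6P, 0.1 mM ATP, pH 8.0), then 1.25 nM PFK was added and reactions ran 45 min before ADP-Glo detection.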
Tb PGK inh – inhibitors of T. brucei phosphoglycerate kinase. Potency, µM (top dose mostly 57.5 µM), for the others: at the highest dose activity change, negative = inhibition, most hits filed as inhibitors. AID 602233. 0.043% of 380,000 active. P07378. PGK/GAPDH coupled, Kinase-Glo luminescence, 60 min; also: nearly all actives have a fitted effect of over 60% in size
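Recombinant glycosomal PGK reaction used 1,3-bisphosphoglycerate generated in-well by GAPDH (100nM final) in 100mM TEA pH 7.6, 5mM MgCl2, 0.01% Tween-20. After 60 minutes at room temperature, ATP was read by Kinase-Glo Plus luminescence end-point.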
GLS inhibitor – inhibitors of human glutaminase (GLS); O94925; GLS enzymatic activity, qHTS titration; Potency, µM (doses to about 45.5 µM), for inactives: at the top dose activity change, negative = inhibition, usual class: inhibitors; 0.21% of 410,000 active; AID 624170
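Enzyme dispensed in phosphate buffer (45 mM, pH 8.2, 0.02% Tween-20), compounds pinned in, then 1 mM L-glutamine solution and the glutamate oxidase–HRP–Amplex Red mix added; fluorescence read immediately and again after 30 min at room temperature.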
USP2a block – USP2a (human) protease inhibition | O75604 | USP2 core, Ub-CHOP2 coupled fluorogenic reporter, 485/531 | Potency, µM (series often up to 38.3 µM), for inactives: at the top dose activity change, negative = inhibition, usual class: inhibitors | 0.01% of 330,000 active;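 also: plate controls were DMSO wells for no effect and full inhibition by NEM control for full effect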
Target sequence (O75604 whole entry, looked up): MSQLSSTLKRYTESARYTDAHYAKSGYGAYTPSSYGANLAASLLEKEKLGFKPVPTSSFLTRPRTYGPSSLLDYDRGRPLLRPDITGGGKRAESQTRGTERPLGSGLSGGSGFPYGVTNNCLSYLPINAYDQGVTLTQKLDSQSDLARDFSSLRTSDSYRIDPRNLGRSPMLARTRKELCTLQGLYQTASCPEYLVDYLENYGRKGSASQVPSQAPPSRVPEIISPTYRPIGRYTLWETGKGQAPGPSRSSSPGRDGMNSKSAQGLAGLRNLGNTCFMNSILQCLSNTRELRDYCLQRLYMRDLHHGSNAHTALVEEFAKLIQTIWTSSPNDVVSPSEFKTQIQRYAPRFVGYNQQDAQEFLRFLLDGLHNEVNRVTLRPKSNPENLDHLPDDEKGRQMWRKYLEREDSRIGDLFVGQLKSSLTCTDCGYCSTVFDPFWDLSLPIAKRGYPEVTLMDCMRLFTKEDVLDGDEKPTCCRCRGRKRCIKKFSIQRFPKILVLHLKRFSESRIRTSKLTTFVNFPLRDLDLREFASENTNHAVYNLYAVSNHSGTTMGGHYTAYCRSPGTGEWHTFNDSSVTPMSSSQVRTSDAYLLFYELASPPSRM
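Deubiquitinase activity read as fluorescence (485/531 nm) after Ub-CHOP2 cleavage activates the enterokinase reporter on its substrate; USP2 core 10nM, Ub-CHOP2 and substrate 25nM each, 30min compound preincubation then 60min RT; data normalized to NEM, curves fitted.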
KAT2A inh – GCN5L2 (KAT2A) acetyltransferase inhibition; AID 504327; 0.21% of 390,000 active; GCN5L2 HAT assay, ThioGlo1 CoA-SH fluorescence; Potency, µM (top dose mostly 58.9 µM), without a hit: at the highest dose activity change, negative = inhibition, actives largely listed as inhibitors; Q92830
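Preincubate 20nM GCN5L2 with compound 15 min, RT → add 50uM ThioGlo1 + 75uM H3(1-25) + 70uM acetyl-CoA → read fluorescence 0 and 20 min. Primary qHTS; fluorescent artifacts likely.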
The depositor's hits bear a star; i = inactive; ? = inconclusive; nt = no result given; [ ] = another dose, or the depositor's remark. Calls follow the shape of the dose curve; as a rule, active = well fitted curve in the direction sought with a large enough effect; inconclusive = small, poorly fitted or top-dose-only effect, or another doubt; inactive = no such curve, though single readings can be large; an effect the other way counts as inactive or inconclusive. Unless noted, % is scaled to controls: 0 for no effect and ±100 for the full control effect; potency is read from the fitted curve at half-maximal effect.

SMILES | Tb PFK inh | Tb PGK inh | GLS inhibitor | USP2a block | KAT2A inh
COc1cc(C(=O)OCc2cc(=O)n3ccsc3n2)cc(OC)c1OC | nt | -3% | 0% | nt | 10%
Cc1c(/C=C(\C#N)C(=O)Nc2cccc(Cl)c2)c2ccccc2n1Cc1ccccc1 | nt | -9% | -11% | nt | -4%
O=C1OC2(c3cc(I)c(O)c(I)c3Oc3c2cc(I)c(O)c3I)c2c(Cl)c(Cl)c(Cl)c(Cl)c21 | nt | nt | nt | nt | 3.2µM*
Cc1ccc(Cn2c(CNC(=O)CCc3ccccc3)nc3cccnc32)cc1 | nt | i | 1% | nt | -2%
COCCN1C(=O)c2oc3ccccc3c(=O)c2C1c1ccc(OC)c(OC)c1 (stereo not drawn) | 1% | 28µM* | -6% | 2% | 2%
CCOc1ccccc1NC(=O)Nc1cc(C(=O)NCc2ccc(C)cc2)ccc1N1CCCC1 | nt | i | 2% | nt | -12%
COc1ccccc1Nc1ccc2c(O)cc(S(=O)(=O)O)cc2c1 | nt | 22µM* | 2.2µM* | nt | nt
CCOC(=O)c1cccc(NC(=O)c2ccc3snnc3c2)c1 | nt | -13% | 4% | nt | -4%
CN(CC(=O)N1CCOCC1)Cc1c(Cl)cccc1NC(=O)c1ccccc1 | nt | nt | -2% | nt | nt
COc1cc(OC)c(OC)cc1/C=C1\Oc2cc(OCC(=O)N3Cc4ccccc4C[C@H]3C(=O)O)ccc2C1=O | 12µM* | -4% | ? | 11% | -6%
Cc1cc(C(=O)c2ccccc2)cc(C)c1O | nt | 2% | 5% | nt | nt
C/C(CC(=O)Nc1ccc2ccccc2c1)=N\NC(=O)c1ccc(O)c(O)c1 | 1% | -2% | 6.3µM* | -11% | -11%
Cc1ccc2nc(-c3ccc(O)c(O)c3)cn2c1 | ? | ? | 20µM* | 0% | 1%
CC[C@H](C)[C@@H]1NC(=O)[C@H](Cc2ccc(O)cc2)NC(=O)[C@@H](N)CSSC[C@@H](C(=O)N2CCC[C@H]2C(=O)N[C@@H](CC(C)C)C(=O)NCC(N)=O)NC(=O)[C@H](CC(N)=O)NC(=O)[C@H](CCC(N)=O)NC1=O | nt | nt | nt | nt | 3%
Nc1cccc2c(O)cc(S(=O)(=O)O)cc12 | nt | 18µM* | 2.8µM* | nt | nt
O=C(Cn1cnnn1)N[C@@H]1C(=O)N2C(C(=O)O)=C(CSc3nncs3)CS[C@H]12 | nt | nt | -5% | nt | nt
COc1ccc(/C=N/n2c(-c3ccccc3)n[nH]c2=S)cc1 | -9% | -6% | -17% | 0% | -1%
Cc1ccc(S(=O)(=O)CC(=O)Nc2sc3c(c2C#N)CCCC3)cc1 | nt | 10% | -14% | nt | -5%
CC[C@H]1OC(=O)C[C@@H](O)[C@H](C)[C@@H](O[C@@H]2O[C@H](C)C[C@H](N(C)C)[C@@H]2O)[C@@H](CC=O)C[C@@H](C)C(=O)/C=C\[C@]2(C)O[C@H]2[C@@H]1C | nt | nt | 2% | nt | nt
Cc1cc(Nc2ccccc2C(=O)O)ccc1Cl | nt | nt | 26% | nt | nt
Cc1ccc(C(=O)O/N=C(\N)c2ccccn2)c(C)c1 | ? | 16µM* | 6% | 1% | -12%
CCc1c(C)c2cc(Cl)c(O)c(CN(C)C)c2oc1=O | -13% | -5% | 4% | 1% | 28µM*
CCOc1cc(/C=C(\C#N)C(=O)Nc2cccc(C(=O)O)c2)ccc1OCc1ccccc1Cl | -4% | -23% | -4% | 1% | ?
NC(N)=NCCCC(N)C(=O)O (stereo not drawn) | nt | nt | -6% | nt | nt
c1ccc(SSc2ccccn2)nc1 | nt | i | 10µM* | nt | nt
SMILES | Tb PFK inh | Tb PGK inh | GLS inhibitor | USP2a block | KAT2A inh
CC[n+]1c(/C=C/C=C2/N(C)c3ccccc3C2(C)C)sc2ccccc21 | nt | nt | nt | nt | 28µM*
O=C1OC2(c3ccccc31)c1cc(I)c(O)c(I)c1Oc1c2cc(I)c(O)c1I | ? | nt | ? | ? | 8.9µM*
S=c1[nH]nc2n1CCCN2 | 0% | -5% | 11µM* | 5% | 2%
O=C(O)c1ccc(C[n+]2c(-c3ccccc3)csc2Nc2ccccc2)cc1 | 0% | 15% | 8% | 1% | 2%
O=C(COC(=O)c1cc(NS(=O)(=O)c2cccs2)ccc1O)Nc1cc(Cl)ccc1Cl | 2% | -5% | 9% | 3% | -4%
S=c1[nH]c2ccccc2s1 | nt | nt | -12%[99.4 µM] | nt | 20µM*
NC(=O)CSC1=Nc2ccccc2C2=NC(c3ccccc3)C(=O)N12 (stereo not drawn) | -1% | i | 19% | -1% | -4%
Cn1c(N2CCCCC2)nc2c1c(=O)n(Cc1cccc(Br)c1)c(=O)n2C | 3% | -9% | -8% | -3% | -2%
CO[C@@H]1[C@@H]([C@H](C)[C@@H]2O[C@@]3(CC[C@@](C)([C@H]4CC[C@@](C)([C@H]5O[C@H]([C@H]6O[C@](C)(O)[C@H](C)C[C@@H]6C)C[C@H]5O[C@H]5C[C@@H](OC)[C@H](OC)[C@@H](C)O5)O4)O3)C[C@@H](O)[C@@H]2C)O[C@@](O)(CC(=O)O)[C@H](C)[C@H]1OC | nt | nt | -1% | nt | nt
CCN(CC)C(=O)CSC1=Nc2ccccc2C2=NC(c3ccccc3)C(=O)N12 (stereo not drawn) | -2% | 5% | 13µM* | 2% | 0%
COc1cccc(NC(=O)C(C)n2c(=O)cc(C(F)(F)F)c3c(C)nn(C)c32)c1 (stereo not drawn) | nt | i | -3% | nt | -2%
C=C(C)C(=O)Nc1cccc(C2=NOC3(C2)C[C@@H](C(N)=O)N(C(=O)c2cc([N+](=O)[O-])cc([N+](=O)[O-])c2)C3)c1 (stereo partly drawn) | ? | 18µM* | -26% | -2% | 0%
CC[C@H](C)[C@H](NC(=O)[C@H](CO)NC(=O)[C@H](CC(N)=O)NC(=O)[C@H](CC(C)C)NC(=O)[C@H](Cc1ccc(O)cc1)NC(=O)[C@H](CCCCN)NC(=O)[C@H](CCCCN)NC(=O)[C@@H](NC(=O)[C@H](C)NC(=O)[C@H](CCSC)NC(=O)[C@H](CCC(N)=O)NC(=O)[C@H](CCCCN)NC(=O)[C@H](CCCNC(=N)N)NC(=O)[C@H](CC(C)C)NC(=O)[C@H](CCCNC(=N)N)NC(=O)[C@@H](NC(=O)[C@H](Cc1ccc(O)cc1)NC(=O)[C@H](CC(N)=O)NC(=O)[C@H](CC(=O)O)NC(=O)[C@@H](NC(=O)[C@H](Cc1ccccc1)NC(=O)[C@@H](NC(=O)[C@H](C)NC(=O)[C@H](CC(=O)O)NC(=O)[C@H](CO)NC(=O)[C@@H](N)Cc1c[nH]cn1)C(C)C)[C@@H](C)O)[C@@H](C)O)C(C)C)C(=O)N[C@@H](CC(C)C)C(=O)N[C@@H](CC(N)=O)C(=O)O | nt | nt | 13% | nt | nt
CN1CCC(N(Cc2cccs2)c2ccccc2)CC1 | nt | nt | 13% | nt | nt
O=c1c(-c2ccccc2)nc2cnc(N3CCNCC3)nc2n1Cc1ccc(F)cc1 | nt | nt | nt | nt | 18µM*
O=C(CCC1CCCC1)Nc1ccccc1-c1ccccc1 | 0% | -7% | 2% | 2% | -2%
Nc1ccccc1N=Nc1ccccc1N | 2% | -3% | 24% | 0% | -3%
O=C(O)c1cccc2cccc(-c3c4ccc(=O)c(O)c-4oc4c(O)c(O)ccc34)c12 | nt | 2.5µM* | 1.8µM* | nt | nt
Nc1nc(N)c2c(n1)CN(Cc1ccc(Cl)cc1)C2 | nt | -9% | 11µM* | nt | nt
O=S(=O)(O)c1cc(O)c2c(N=Nc3ccc(Nc4ccccc4)c4c(S(=O)(=O)O)cccc34)cc(S(=O)(=O)O)cc2c1 | nt | nt | -45% | nt | 13µM*
Fc1ccc(-c2nc(Nc3cccc(C(F)(F)F)c3)nc3c2COc2ccccc2-3)cc1 | nt | 0% | 5% | nt | -20%
OCC(O)COc1ccc(Cl)cc1 (stereo not drawn) | nt | nt | -7% | nt | nt
Cn1c(N2CCC(C(N)=O)CC2)nc2c1c(=O)n(Cc1ccc(Br)cc1)c(=O)n2C | nt | -5% | 13µM* | nt | nt
CCC(C)C(N)C1=NC(C(=O)N[C@@H](CC(C)C)C(=O)N[C@H](CCC(=O)[O-])C(=O)N[C@H](C(=O)N[C@H]2CCCCNC(=O)[C@H](CC(N)=O)NC(=O)[C@@H](CC(=O)[O-])NC(=O)[C@H](Cc3cnc[nH]3)NC(=O)[C@@H](Cc3ccccc3)NC(=O)[C@H]([C@@H](C)CC)NC(=O)[C@@H](CCCN)NC2=O)[C@@H](C)CC)CS1.[Zn+2] (stereo partly drawn) | nt | 28µM* | ? | nt | nt
